In all, about 410,000 compounds went through this assay and about 3,100 (0.76%) were called active. The call rests on the fitted dose curve; in most records, active means well fitted cell-killing curve with a large enough effect; inactive means no such curve, though single readings can be large or run the other way. What follows is part of a selection rich in actives, with near analogues and random picks from the rest. A call without a number means that no potency is given here.
assay: qHTS for Inhibitors of TGF-b: Cytotox Counterscreen; settings: HepG2 CAGA-GFP viability, ATP luminescence, 18 h; series mostly up to 46.1 µM
Text: TGF-b is a main component in the TGF-b signaling pathway which plays diverse roles in cellular and development pathways. TGF-b is mediated by transcription factors called "Smads". Although the Smad-dependent pathway is the primary canonical TGF-b signaling mode, TGF-b1 can also activate alternative signaling pathways, including those involving MAPK (ERK, JNK and p38). This interaction may mediate or enhance Smad-dependent responses, or can exert Smad-independent effects. The complexity of this signaling cascade allows the TGF-b superfamily to perform unique, overlapping or redundant functions. We believe that targeting the TGF-beta pathway at the Smad-transcription factor level may eliminate the consequences of disrupting the entire pathway and offer specificity without affecting other signaling pathways. Smad3 is the primary transducer of TGF-b's signals and Smad3 regulates many functions attributed to TGF-b signaling. We hypothesize that Smad3 inhibitors will selectively eliminate Smad3-specific TGF-beta signals without undesired off-target effects. We aim to identify Smad3-small molecule antagonists using a quantitative high throughput screening (qHTS) approach.
A high-throughput assay was developed to screen the NIH Molecular Libraries Small Molecule Repository (MLSMR). This is a cell based assay, where TGF-b is tagged with GFP. This is a counterscreen that evaluates the cytotoxicity of the compounds that were screened in the primary cell-based screen (AID 588855).
MH087449NIH Chemical Genomics Center [NCGC]
NIH Molecular Libraries Probe Centers Network [MLPCN]
Assay Submitter (PI): Sushil Rane, National Institute of […]
Suspensions of trypsinized HEPG2 CAGA-GFP cells were dispensed into white, tissue culture-treated, solid 1536-well plates at 5uL/well (1000 cells/well final concentration) in DMEM medium supplemented with 1% FBS. Plates were incubated at 37 degrees C for 2 hours, after which 23 nL of compounds or DMSO were delivered to each well using a pin tool. One uL of recombinant TGF-beta in DMEM (1% FBS) was then dispensed (500 pg/mL final concentration), and plates were incubated at 37 degrees C for 18 hours. Two uL of CellTiter Glo (Promega), a luminescence-based viability reagent, was dispensed, followed by a 10 minute room temperature incubation. The plates were then measured on a PerkinElmer ViewLux plate reader for luminescence (clear filter) using a 5 second exposure. The %Activity was determined from the corrected luminescence values. Wells containing media only (no cells) were used to normalize %Activity of identified toxic compounds; media-only wells corresponded to 100%Activity (complete cell-killing), while DMSO-dosed cell controls were used to normalize 0%Activity (no toxicity).
Concentration-response curves were fitted to the signals arising from the resulting luminescence. The concentration-effect curves were then classified based on curve quality (r2), response magnitude and degree of measured activity, and compounds were subsequently categorized based on their curve class.
Potency means the concentration at half of the fitted maximal effect.

Compound	Potency
CO[C@H]1[C@@H](O)[C@@H](C)O[C@H](O[C@H]2[C@H](Oc3cccc4c(O)c5c(=O)oc6ccc(C)c7c(=O)oc(c34)c5c67)O[C@H](C)[C@H](O)[C@@H]2O)[C@@H]1O	inactive
COc1ccccc1CNC(=O)Cn1c(=O)oc2cc(Cl)ccc21	inactive
O=C1CC(=O)N(Cc2ccccc2)C(=O)N1CCCCCCN1C(=O)CC(=O)N(Cc2ccccc2)C1=O	inactive
COc1cc([C@@H]2c3cc4c(cc3[C@H](OC(C)=O)[C@H]3COC(=O)[C@H]23)OCO4)cc(OC)c1OC	inactive
Brc1cc(Br)c(Oc2cc(Br)c(Br)cc2Br)cc1Br	inactive
COC(=O)C1=C(c2ccccc2)C[C@@H]2CC[C@H]1N2C(=O)NCc1ccco1	inactive
COc1cc(Cn2c(N)c(C(=O)NCc3ccco3)c3nc4ccccc4nc32)cc(OC)c1OC	17.8 µM (active)
COc1ccc2c(c1O)-c1cccc3c1[C@@H](C2)N(C)CC3	inactive
Cn1c(=O)oc2cc(S(=O)(=O)N3CCC(C(=O)Nc4ccc(OC(F)(F)F)cc4)CC3)ccc21	inactive
Cc1ncoc1C(=O)NCC1=C(c2cccc3ccccc23)C[C@@H]2CC[C@H]1N2Cc1ccco1	inactive
N#Cc1c(Cl)c(Cl)c(Cl)c(C#N)c1Cl	0.316 µM (active)
CC(C)COC(=O)n1c(=O)oc2ccc(S(=O)(=O)N3CCCCC3)cc21	inactive
CCCCOP(=O)(c1ccc(N(C)C)cc1)C(O)c1cc(OC)ccc1OC (centres undefined)	inactive
CC(C)(C)c1ccc(CN2C(=O)CN=C(c3ccccc3)c3ccccc32)cc1	12.6 µM (active)
CCN(CC)C(=O)Oc1ccc(OC(=O)N(CC)CC)cc1	inactive
O=c1[nH]c(=S)[nH]c(O)c1/C=C1\C=Nc2ccccc21	inactive
CCOC(=O)c1ccc(NC(=O)CCn2c(=O)oc3ccccc32)cc1	inactive
CCOC(=O)C(NS(=O)(=O)c1ccc(C)cc1)(C(F)(F)F)P(=O)(OCC(C)C)OCC(C)C (centres undefined)	inactive
Cc1ccc2c(c1)C1C[N+](C)(CC(=O)c3ccccc3)CCC1N2C(=O)c1ccccc1Cl (centres undefined)	inactive
COc1ccccc1CNC(=O)C(Cc1ccccc1)NS(=O)(=O)c1ccc2c(c1)oc(=O)n2C (centres undefined)	inactive
O=C1NC(=O)N(Cc2ccco2)C(=O)/C1=C\c1ccc(-c2ccc(F)cc2)o1	12.6 µM (active)
CC(C)OP(=O)(OC(C)C)C(Nc1ccccc1)c1cccc([N+](=O)[O-])c1 (centres undefined)	inactive
COc1ccc(CCNC(=O)CCn2c(=O)oc3ccccc32)cc1OC	inactive
COc1c(O)ccc2c1-c1c3c(cc4c1C(C2)N(C)CC4)OCO3 (centres undefined)	inactive
CCOP(=O)(OCC)C(Cc1ccccc1)N=C(c1ccccc1)c1ccccc1 (centres undefined)	inactive
CN(C)CC1Oc2ccccc2OC1(O)c1ccccc1 (centres undefined)	3.98 µM (active)
Cc1ccc(C(O)P(=O)(OC(C)C)c2ccc(N(C)C)cc2)cc1 (centres undefined)	inactive
ClCCN(CCCl)c1ccc(C=Nc2ccc(/C=C/c3ccnc4ccccc34)cc2)cc1	inactive
COc1ccc2cc1Oc1ccc(cc1)C[C@H]1c3cc(c(OC)cc3CCN1C)Oc1c(O)c(OC)cc3c1[C@H](C2)N(C)CC3	7.94 µM (active)
